Data: PubChem BioAssay AID1259421 (Broad Institute, 2018)
Where “and” joins values, the source holds several entries; their conditions need not be identical. Equal values may be shown once. Among all 6,400 compounds or so, about 610 (9.5%) were called active. Cut-off read from the data, not from the text of the source: active = activity change below about -70%; inconclusive = no clear call, values can overlap the other calls; inactive = above that. The entries come from a sample that favours actives as a whole. More than one record can exist for a structure, and the calls need not agree.

Assay: Toxoplasma gondii ME49Luc growth in HeLa cells, luciferase, no IFN-y, primary screen (AID 1259421)
Conditions: T. gondii ME49Luc in HeLa, 72 h, stronger effect = lower value, concentration not given here

SMILES	activity change, negative = inhibition
CC12C(=O)OC(=O)C1(C)C1CCC2O1 (centres undefined)	-87.3% (active)
C[C@H](NC(=O)[C@@H](O)c1cc(F)cc(F)c1)C(=O)N[C@@H]1C(=O)N(C)c2ccccc2-c2ccccc21	26.6% (inactive)
CCOC(=O)C1=CC2(CC)CCCN3CCc4c(n1c1ccccc41)C32 (centres undefined)	23.3% (inactive)
Cc1ccc(O)c(N=Nc2ccccc2)n1	8.22% (inactive) and 3.77% (inactive)
CNC(=O)c1nn(C)c2c1C(C)(C)Cc1cnc(Nc3ccc(N4CCN(C)CC4)cc3)nc1-2	-73.5% (active)
C=CC(=O)Nc1cccc(Oc2nc(Nc3ccc(N4CCN(C)CC4)cc3)ncc2Cl)c1	-59.1% (inactive)
C=CCN1CCN(c2nc3ccccc3nc2C#N)CC1	-7.28% (inactive) and 5.54% (inactive)
CN1CC(=O)N/C1=N/C(=O)Nc1cccc(Cl)c1	32.6% (inactive) and 26.4% (inactive)
NC(N)=NC(=O)c1cnccn1	11.4% (inactive)
COc1ccc(Cl)cc1C(=O)NCCc1ccc(C(=O)O)cc1	10.3% (inactive)
CC(=O)NCCC(=O)N[C@@H](Cc1cnc[nH]1)C(=O)O	3.95% (inactive)
O=C(O)CN1C(=O)c2cccc3cccc(c23)C1=O	4.44% (inactive) and 1.05% (inactive)
C#C[C@]1(O)CC[C@@H]2C3[C@H](C)CC4=C(CCC(=O)C4)[C@H]3CC[C@@]21C (some centres undefined)	5.27% (inactive)
N#C/C(=C\c1ccc(O)c(O)c1)C(=O)Nc1ccccc1	10% (inactive) and 2.22% (inactive)
c1cc(OCCN2CCCCC2)cc(-c2n[nH]c3ccc(-c4ncn[nH]4)cc23)c1	-32.3% (inactive)
CC(C)(C)/[N+]([O-])=C/c1ccc(S(=O)(=O)O)cc1S(=O)(=O)O	8.6% (inactive)
CCC(CC)(CC(=O)Nc1cccc(/C=C/c2nc(C3CCC3)cs2)c1)C(=O)O	41.5% (inactive)
O=C(O)C(=O)O.O=C(O)C(=O)O.O=C(O)C(=O)O.[Bi].[Bi]	12.7% (inactive)
CC(=O)c1cc2ccccc2oc1=O	-2.07% (inactive)
CN(Cc1ccccc1)C(=O)C(Cc1ccc2ccccc2c1)NC(=O)C1CCCN1C(=O)Nc1ccccc1[N+](=O)[O-] (centres undefined)	0.794% (inactive)
CC(C)C[C@H](NC(=O)[C@@H](O)[C@H](N)Cc1ccccc1)C(=O)O	-0.518% (inactive) and 15% (inactive)
CO[C@@H]1[C@H](O)[C@@H](CO)O[C@H]1n1cnc2c(NC3CCCCC3)ncnc21	2.27% (inactive)
O=C(O)CCNC(=O)c1ccc(N=Nc2ccc(O)c(C(=O)O)c2)cc1	22.4% (inactive)
O=C1CCC(c2ccccc2)(C2CCN(Cc3ccc(I)cc3)CC2)C(=O)N1 (centres undefined)	11.1% (inactive)
CCNC(=O)Nc1ccc(-c2nc3c(c(N4CCOC[C@@H]4C)n2)CCN(C2COC2)C3)cc1	-37.1% (inactive)

SMILES	activity change, negative = inhibition
CCCCCCn1c(=O)c2c(ncn2C)n(C)c1=O	11.4% (inactive)
c1ccc(CN2CCC3(CCc4ccccc43)CC2)cc1	16.7% (inactive) and 4.6% (inactive)
CC(=O)c1cnc2ccc(-c3cc(Cl)c(O)c(Cl)c3)nc2c1NC1CCC(CN(C)C)CC1 (centres undefined)	-87.5% (active)
CC(C)c1nc(N(C)S(C)(=O)=O)nc(-c2ccc(F)cc2)c1/C=C/[C@@H](O)C[C@@H](O)CC(=O)O	15.1% (inactive) and -35.2% (inactive)
CC(C)[C@](O)(c1ccc2cc(OC(F)F)c(OC(F)F)cc2c1)c1cn[nH]n1	29.6% (inactive)
CCCCC/C=C\C[C@@H](O)/C=C/C=C/C=C\[C@@H](O)CCCC(=O)O	7.41% (inactive)
Cc1ccc(-c2cc(C(F)(F)F)nn2-c2ccc(S(N)(=O)=O)cc2)cc1	17% (inactive) and 0.0196% (inactive)
O=C(O)CCCc1c[nH]c2ccccc12	16.7% (inactive)
Cc1cn([C@@H]2C[C@@H](O)[C@H](CO)O2)c(=O)[nH]c1=O	-2.77% (inactive)
CC(=O)C1C(=O)[C@@H]2[C@H]3c4c[nH]c5cccc(c45)C[C@H]3C(C)(C)N2C1=O (some centres undefined)	-78.3% (active) and -0.858% (inactive)
CC(NCC(O)CP(=O)(O)CC1CCCCC1)c1ccc(Cl)c(Cl)c1 (centres undefined)	-2.11% (inactive)
Cc1csc(-c2nnc(Nc3ccc(Oc4ncccc4-c4ccnc(N)n4)cc3)c3ccccc23)c1	-85.1% (active)
O=C(C(c1ccccc1)c1ccccc1)N1CCN(CC(O)COc2cccc3ncccc23)CC1 (centres undefined)	10.1% (inactive)
CC(Cc1ccc(O)c(O)c1)C(C)Cc1ccc(O)c(O)c1 (centres undefined)	5.71% (inactive)
O=C1OC(=O)C2C3CCC(O3)C12 (centres undefined)	-85.1% (active)
CC(C)OC(=O)c1cn(Cc2c(F)cccc2F)c2sc(-c3ccc(NC(=O)C(C)C)cc3)c(CN(C)Cc3ccccc3)c2c1=O	-80.6% (active)
O=S(=O)(NCCNC/C=C/c1ccc(Br)cc1)c1cccc2cnccc12	4.5% (inactive) and -8.12% (inactive)
Clc1ccc(C(Cn2ccnc2)OCc2csc3c(Cl)cccc23)c(Cl)c1 (centres undefined)	-75.6% (active)
CCC(c1ccc(O)cc1)C(CC)c1ccc(O)cc1 (centres undefined)	14.8% (inactive)
O=C(O)c1ccc(-c2c[nH]c3ncc(-c4ccccc4)cc23)cc1C1CCCC1	-82.2% (active)
O=C(O)/C=C/c1ccc(-c2ccc(O)c(C34CC5CC(CC(C5)C3)C4)c2)cc1	-96.6% (active)
COc1ccc(-c2cc(=O)c3c(O)cc(OC)c(OC)c3o2)c(OC)c1	12.5% (inactive)
COc1ccccc1OC(=O)C(C)c1ccc(CC(C)C)cc1 (centres undefined)	-39.2% (inactive)
CS(=O)(=O)c1ccc(C(=O)Nc2ccc(Cl)c(-c3ccccn3)c2)c(Cl)c1	19.4% (inactive)
